One assay concerns cpb. In words: MAPPIT interaction score (arbitrary units); higher = stronger binary interaction signal, active = hit call of the paper. To be noted: MAPPIT configuration: N-C; pair source set: Lit-BM-16. The procedure: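 MAPPIT in HEK293T cells: Drosophila bait and prey ORFs (from the FlyBi ORF collection) were co-transfected in quadruplicate, with two wells stimulated by erythropoietin. Interaction-dependent JAK-STAT activation was read out with a STAT-responsive firefly luciferase reporter. Positive calls use the 99th percentile of random reference set (RRS) scores within each batch […]. Batches Dvs01 and Dvs02 used the N-N configuration and Dvs04 the N-C configuration. Pairs come from FlyBi screens, CuraGen, DPiM, Finley Y2H, Lit-BM-16, Lit-BS-16 and RRS.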
cpa, sequence (chain, as listed by the source): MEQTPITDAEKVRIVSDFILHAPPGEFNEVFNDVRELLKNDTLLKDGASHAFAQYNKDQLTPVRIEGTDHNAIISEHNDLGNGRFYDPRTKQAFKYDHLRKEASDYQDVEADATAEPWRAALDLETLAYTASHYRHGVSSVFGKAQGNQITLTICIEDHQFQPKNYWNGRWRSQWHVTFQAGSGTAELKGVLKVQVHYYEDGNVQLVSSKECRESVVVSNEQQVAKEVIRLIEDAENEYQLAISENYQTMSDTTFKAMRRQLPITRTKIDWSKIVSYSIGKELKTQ
cpa: the MAPPIT interaction score was 4.39 (active).

The assay is the same for the next values; noted with them: MAPPIT configuration: N-N; pair source set: Lit-BM-16.
Turning to cpa, the MAPPIT interaction score is 6.04 (active).

(Values after the supplement of paper PMC10105736.)
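Also: HEK293T cells with Epo stimulation, STAT-responsive firefly luciferase reporter, fold induction versus unstimulated cells divided by the larger fold induction of two negative controls lacking either bait or prey.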
